Source: the OligoGym collection

biological target: DDB2; experiment: pooled miR-30 sensor sort-seq; sequence = guide strand; conditions: shRNA
Further: reference of the scale not given here.

| Sequence | sensor-assay potency score (higher = more potent) |
| --- | --- |
| TTGATGGTGTCTGAGCTGGCAA | -1.17 |
| TCCATCGAACACGTCGATCGTC | -0.818 |
| TAAAGTCTTGCAGCCTAGTTGT | -0.222 |
| TTTGCCGTCCATGTTCAGCAGG | -0.642 |
| TTTTGAAATTAGGATCTGGGTA | -0.102 |
| TCGAACACGTCGATCGTCCTCA | -0.285 |
| TTCGGCTACTAGCAGACACATC | -1.25 |
| TAATACAATCTCGGAGGTCTTC | -0.478 |
| TAAACTCGGATCTCGCTCTTCT | 0.0905 |
| TCTCCTGTGACCACCATTCGGC | -0.886 |
| TGAGTTTCCATCGAACACGTCG | 0.1 |
| TAGAGCTGACACATCATCTTCC | 0.382 |
| TAATATCCGGTAAGAATCCAGA | -0.584 |

biological target: DDX28; experiment: as above; conditions: shRNA

| Sequence | sensor-assay potency score (higher = more potent) |
| --- | --- |
| TTCTGCTCTGTCACGATGCTTG | -0.667 |
| TTGGATTTTGTGGTCATCCAGA | -0.675 |
| TTGACAACCAGCTCCACACCAG | -0.162 |
| TTCGTCGGGACTGCGGACCGTG | -0.386 |
| TAGTGCGTGCAGCACACGGGGC | -1.65 |
| ATAATTGACAACCAGCTCCACA | -0.971 |
| TAGCTGAGAGTCTTGCCACTGC | -0.373 |
| TAATCTTGCAGCGTTGGGGGGA | -0.579 |
| TCATCCAACACCAAGAAGGAGA | -0.925 |
| TATGTCTCGGGAGCTCTTCTGG | -0.986 |
| TTCCAGGAAGCTTTCATCCAGC | -0.626 |
| TAGTCCTGGAAGACTTCTCCTT | -1.12 |

biological target: DDX49; experiment: as above; conditions: shRNA

| Sequence | sensor-assay potency score (higher = more potent) |
| --- | --- |
| TTTGATCTCACACTCTCTTCGC | -0.199 |
| TCTTTCTGCTTCATCATGGAGT | -0.0519 |
| TCTGTTGCGATCAGGATCCGGT | 0.242 |
| TGATCTCACACTCTCTTCGCAC | -1.01 |
| TTGATCTGCTCCTCGATGGCGT | 0.0961 |
| TAGATGCTGGACTTGAACTTGG | -0.112 |
| TCGTACTGTGTCACCAGCGTGA | -0.48 |
| TTGATGACCACCTGTACCGTAG | -0.168 |
| TTGTGGTTGATGACCACCTGTA | -0.316 |
| TTCTTCTTGATCTGCTCCTCGA | -0.688 |
| TTGATCTCACACTCTCTTCGCA | -0.0453 |
| TCATCCATCACCAGGAAGCGGA | -1.17 |

biological target: DEF6; experiment: as above; conditions: shRNA

| Sequence | sensor-assay potency score (higher = more potent) |
| --- | --- |
| TTCTTCATCTCGCCGAGCTTTC | -1.29 |
| TTGAAGAGGCACCAGAGGCGGA | -1.08 |
| TCAACTGCTTCAGCTTCTCTTC | -0.841 |
